# Reference: PubChem BioAssay AID485270 (The Scripps Research Institute Molecular Screening Center, 2010)
# Several values for one entry are separate records, joined by “and”; a condition that tells them apart may be missing. Equal entries are not always repeated. The whole screen tested about 330,000 compounds, of which about 5,800 (1.8%) were called active. No stated cut-off is given here; in the data, active means inhibition mostly above about 38% (no sharp cut-off); inactive means mostly below about 40%. Many of the other results were omitted from the sample, so actives are more common in it than they were. Where a structure was tested more than once in an assay, its records may differ in their call.
# Target: Orexin/Hypocretin receptor type 1 (Homo sapiens) (UniProt O43613)
# Assay: antagonists of human orexin 1 receptor (OX1R) (AID 485270);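 further: 0% = agonist challenge alone and 100% = reference antagonist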
# Settings: OX1R-expressing cells, FRET antagonist read-out; at 6.6 µM; stronger effect = higher value
# Chain of Orexin/Hypocretin receptor type 1 (Homo sapiens) (O43613 whole entry, looked up): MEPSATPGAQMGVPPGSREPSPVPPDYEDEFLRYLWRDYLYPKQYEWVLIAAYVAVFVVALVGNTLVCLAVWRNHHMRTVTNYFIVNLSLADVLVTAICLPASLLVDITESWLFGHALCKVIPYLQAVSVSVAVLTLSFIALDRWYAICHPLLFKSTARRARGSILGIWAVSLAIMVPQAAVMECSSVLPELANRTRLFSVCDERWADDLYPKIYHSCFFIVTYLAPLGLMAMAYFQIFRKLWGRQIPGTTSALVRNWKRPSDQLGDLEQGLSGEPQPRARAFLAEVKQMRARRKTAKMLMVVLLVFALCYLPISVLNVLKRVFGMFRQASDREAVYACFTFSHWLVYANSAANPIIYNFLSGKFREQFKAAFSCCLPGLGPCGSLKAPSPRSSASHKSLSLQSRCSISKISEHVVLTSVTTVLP
row,Structure (SMILES),inhibition
1,C=CC[C@@H](Cc1ccc(F)cc1)C(=O)OC[C@H]1CCCN1C(=O)[C@H](CC=C)CC(=O)N(CCO)Cc1ccccc1,5.09% (inactive)
2,Cc1cccc(NC(=O)c2ccc3nsnc3c2)c1C,34.9% (inactive)
3,COc1cc(OC)cc(C(=O)NC(C(=O)N2CCC2)C(C)C)c1 (stereo unspecified),4.23% (inactive)
4,C[C@H](NS(=O)(=O)c1ccc(Cl)cc1)C(=O)OCC(=O)N1CCOCC1,1.59% (inactive)
5,O=C(NCc1ccc2c(c1)OCO2)c1cc([N+](=O)[O-])ccc1N1CCOCC1,19.9% (inactive)
6,CN(C(=O)CSc1nnc(-c2n[nH]c3ccccc23)o1)c1ccccc1,91.9% (active)
7,Cc1ccc(S(=O)(=O)N2CCCCC2)cc1NC(=O)CCNC(=O)c1ccccc1,2.26% (inactive)
8,CCOCc1c(C(=O)N2CCN(Cc3ccc(Br)s3)CC2)oc2ccccc12,5.32% (inactive)
9,Cc1ccc2cc(CCNC(=O)c3c(-c4ccccc4Cl)noc3C)c(=O)[nH]c2c1,6.94% (inactive)
10,COc1cccc(N2CCN(C(=O)C3CCCN(S(=O)(=O)c4cnc[nH]4)C3)CC2)c1 (stereo unspecified),4.15% (inactive)
11,Cc1cc(/C=N/NC(=O)c2cccnc2)c(C)n1CC(C)C,3.61% (inactive)
12,COc1ccc2[nH]c3c(c2c1)CCN1C(=O)C(CC(=O)NCc2cccc(C(F)(F)F)c2)C[C@H](C(=O)N2CCOCC2)[C@@]31C (stereo partly specified),13% (inactive)
13,CCCN(CC1CC1)C(=O)COC(=O)c1ccc(C)cc1O,10.6% (inactive)
14,O=C(CSc1nc2ccccc2c(=O)n1Cc1ccc(F)cc1)NCC1CCCO1 (stereo unspecified),4.49% (inactive)
15,COc1ccc(-c2sc3ccccc3c2-c2ccc(OCCN3CCOCC3)cc2)cc1,-1.97% (inactive)
16,C=CCn1c(SCc2cc(C(=O)OC)c(C)o2)nnc1-c1ccncc1,18.3% (inactive)
17,COc1ccc(C(=O)NCCc2ccc(S(N)(=O)=O)cc2)cc1OC,17.6% (inactive)
18,COc1ccc(CNC(=O)C[C@H]2C[C@H](C(=O)N3CCOCC3)[C@@]3(C)c4[nH]c5cc(CCC(=O)N(C)C)ccc5c4CCN3C2=O)cc1OC,1.77% (inactive)
19,O=C(Nc1cccc(Br)c1)c1ccc2snnc2c1,28.6% (inactive)
20,O=C(CSc1ncnc2sccc12)NC1CCS(=O)(=O)C1 (stereo unspecified),4.8% (inactive)
21,Cc1ccc(C(=O)C[n+]2cc(-c3ccccc3)n3c2CCCCC3)cc1,9.82% (inactive) and 16.5% (inactive)
22,COc1ccccc1NC(=O)COC(=O)CNC(=O)C1CCCCC1,5.3% (inactive)

row,Structure (SMILES),inhibition
1,O=C1c2ccccc2C(=O)N1c1cccc2ccccc12,17% (inactive)
2,CC1CCN(c2ccc([N+](=O)[O-])cc2C(N)=O)CC1,65.8% (inactive)
3,CCC(CO)Oc1cc(NC(=O)c2cccc3ccccc23)c2ncn(C(C)C)c2c1 (stereo unspecified),12.5% (inactive)
4,Cc1onc(-c2ccccc2Cl)c1C(=O)NCCn1ccc2ccccc21,69.4% (active)
5,COc1cccc(CNC(=O)CN2C(=O)NC(Cc3ccccc3)(c3ccccc3)C2=O)c1 (stereo unspecified),40.8% (active)
6,COc1cc(/C=N\Nc2nc(-c3cccs3)c(NC(C)=O)s2)ccc1O,8.13% (inactive)
7,Cc1noc(C)c1NC(=O)Nc1ccc2c(c1)C(=O)N([C@H](C)CO)C[C@H](C)[C@@H](CN(C)S(=O)(=O)c1cn(C)cn1)O2,0.36% (inactive)
8,COc1ccc(-c2sc3ccc(OC)cc3c2C#Cc2ccccn2)cc1,8.84% (inactive)
9,COc1cc(OC)cc(-c2sc3ccc(OC)cc3c2-c2ccc3cc[nH]c3c2)c1,18.3% (inactive)
10,Cc1cc(C)nc(N/N=C/c2c(C)oc3ccccc23)n1,24.7% (inactive)
11,COc1cccc(NC(=O)NCc2ccc(F)cc2)c1,-5.5% (inactive)
12,Cc1ccsc1C(=O)N/N=C/c1ccc([N+](=O)[O-])cc1,53.6% (inactive)
13,CCCN(C(=O)CSc1nnc(N)s1)c1c(N)n(Cc2ccccc2)c(=O)[nH]c1=O,2.18% (inactive)
14,Cc1ccc(Br)c(NS(=O)(=O)c2cccc(C(=O)N3CCNC(=O)C3)c2)c1,3.06% (inactive)
15,COC(=O)C1=C(C)N(Cc2ccccc2)C(=NCCCOC(C)C)N[C@H]1c1ccccc1,10.8% (inactive)
16,Cc1cc(C(=O)Nc2nnc(C3CC3)s2)c(C)s1,7.15% (inactive)
17,C[C@H](CO)N1C[C@H](C)[C@@H](CN(C)S(=O)(=O)c2ccc(F)cc2)Oc2ccc(NC(=O)CCC(F)(F)F)cc2C1=O,9.27% (inactive)
18,CC(=O)Oc1cccc(C(=O)Nc2ccccc2NC(=O)c2cccc(OC(C)=O)c2)c1,6.54% (inactive)
19,CCN(CC(=O)Nc1c(F)cccc1F)C(=O)c1ccc(Sc2nncn2C)c([N+](=O)[O-])c1,37% (inactive)
20,COc1ccc2[nH]c(=O)c(CNc3ccc(C)c(C)c3)cc2c1,108% (active)
21,O=C(Cn1c[n+](CC(=O)c2ccc([N+](=O)[O-])cc2)cn1)c1ccc([N+](=O)[O-])cc1,41% (active) and 49.5% (inactive)
22,O=C(CNC(=O)c1ccco1)NNC(=O)c1ccc(Br)cc1,1.51% (inactive)

row,Structure (SMILES),inhibition
1,COCCNC(=O)Nc1ccc2nc(-c3ccco3)c(-c3ccco3)nc2c1,113% (active)
2,COc1cc(OC)cc(-c2c(C#Cc3ccsc3)c3cc(-c4ccc(SC)cc4)ccc3n2C)c1,7.83% (inactive)
3,CCN(C(=O)CSc1nnnn1-c1ccc(OC)cc1)C1CCS(=O)(=O)C1 (stereo unspecified),8.67% (inactive)
4,CN(c1ccccc1)S(=O)(=O)c1cc(C(=O)N2CCN(c3ncccn3)CC2)ccc1Cl,4.83% (inactive)
5,O=C1c2ccccc2C(=O)c2c1cccc2N1CCN(CCO)CC1,56.4% (active)
6,Nn1c(SCC(=O)NC2CCCc3ccccc32)nnc1C1CC1 (stereo unspecified),8.92% (inactive)
7,Cn1c(N)c(C(=O)COC(=O)c2cccc(S(=O)(=O)N3CCOCC3)c2)c(=O)n(C)c1=O,13.1% (inactive)
8,Cc1cccc(N=Nc2c(C)[nH]n(-c3ccccc3)c2=O)c1,6.48% (inactive)
9,O=C(N/N=C/c1c[nH]c2ccccc12)c1ccccc1O,-0.06% (inactive)
10,O=C(O)c1cccc(NC(=S)N/N=C/c2c[nH]c3ccccc23)c1,18.9% (inactive)
11,Cc1[nH]n(C)c(=O)c1C(=O)c1c(-c2c(Cl)cccc2Cl)noc1C,38.8% (inactive)
12,CCC1CCCCN1C(=S)NC(=O)c1ccco1 (stereo unspecified),0.14% (inactive)
13,CCCCNS(=O)(=O)CCNCc1ccccc1OC,5.19% (inactive)
14,CCCS(=O)(=O)N1CCC(CCOc2ccccc2)(C(=O)OCC)CC1,17.7% (inactive)
15,CC(C)NC(=O)Nc1cccc2c1O[C@@H](CN(C)S(=O)(=O)c1ccc(F)cc1)[C@@H](C)CN([C@H](C)CO)C2=O,3.93% (inactive)
16,CC(C)n1ncc2c(C(=O)Nc3ccc(CC#N)cc3)cc(C3CC3)nc21,4.43% (inactive)
17,O=C(CN1C(=O)/C(=C\c2ccc(C(F)(F)F)cc2)Sc2ccccc21)NCc1ccco1,38.3% (inactive)
18,CC(Sc1ccccc1F)C(=O)Nc1cccc(S(=O)(=O)N2CCOCC2)c1 (stereo unspecified),9.63% (inactive)
19,O=c1c2cc([N+](=O)[O-])ccc2nc2n1CCC2,59.2% (active)
20,Cc1cccc(NC(=O)Nc2cccc(Oc3c(F)c(F)c(F)c(F)c3F)c2)c1,45.9% (active)
21,CCCOc1ccc(Cc2c(O)nc(SC)[nH]c2=O)cc1C,11.5% (inactive)
22,Cc1ccc(NC(=O)Cn2cnc3c(OCc4ccccc4)ncnc32)cc1C,6.27% (inactive)

row,Structure (SMILES),inhibition
1,Cc1ccc(/C=N/NC(=O)c2cc3ccccc3cc2O)o1,22.1% (inactive)
2,COc1cc(NC(=O)COC(=O)c2ccc([N+](=O)[O-])s2)cc(OC)c1OC,47.4% (active)
3,COc1ccc(N2CC(C(=O)NCCN3C(=O)S/C(=C\c4cccnc4)C3=O)CC2=O)c(OC)c1 (stereo unspecified),153% (active)
4,O=C(COc1ccc(Br)cc1F)NCC1(N2CCCCC2)CCCCC1,9.11% (inactive)
5,CCCC(=O)Nc1ccc2c(c1)nc(CCNC(=O)c1ccco1)n2C,7.62% (inactive)
6,CN(C)C(=O)CCc1ccc2c3c([nH]c2c1)[C@]1(CCc2ccccc2)[C@@H](C(=O)N2CCCCC2)C[C@H](CC(=O)NCCC2=CCCCC2)C(=O)N1CC3,10.4% (inactive)
7,Nc1[nH][nH]c(=O)c1N=Nc1ccc2c(c1)OCO2,84.8% (active)
8,CC[C@]1(C(=O)OC)[C@H]2C(=O)N(Cc3ccccc3)C(=O)[C@H]2[C@H]2CN=C(SCc3ccc(Cl)cc3)N21,4.24% (inactive)
9,Cc1cc(=O)oc(C)c1C(=O)NCc1ccc(F)cc1,19.4% (inactive)
10,Cc1ccc(N2C(=O)N3[C@@H]4c5ccccc5OC[C@@H]4[C@@H](c4ccccc4)[C@@]3(C)C2=O)cc1,4.13% (inactive)
11,C=CCSc1nsc(NC(=O)Nc2cccc(C(C)=O)c2)n1,58.4% (active)
12,CNC[C@@H]1Oc2c(NS(C)(=O)=O)cccc2C(=O)N([C@@H](C)CO)C[C@H]1C,-1.47% (inactive)
13,O=C1C(=O)N(CCN2CCOCC2)C(c2ccccn2)/C1=C(/O)c1ccc(Cl)cc1 (stereo unspecified),55.2% (active)
14,CC(=O)Nc1ccc(/C=N/NC(=O)c2cccs2)cc1,18.1% (inactive)
15,CC(=O)c1cccc(NC(=O)C2CCCN2S(=O)(=O)c2cccc3nsnc23)c1 (stereo unspecified),110% (active)
16,COc1cc(C(=O)NCC(=O)N2CC=C(c3ccccc3)CC2)cc(OC)c1OC,13.7% (inactive)
17,O=C(C1CCC1)N1CCN(S(=O)(=O)c2ccc([N+](=O)[O-])cc2)CC1,43.9% (active)
18,CCN(CC)c1ccc(/C=N/NC(=O)CNC(=O)c2cccnc2)cc1,3.18% (inactive)
19,Cc1ccc(C(=O)O/N=C(\N)c2ccccn2)cc1Cl,14.1% (inactive)
20,COc1ccc(Nc2oc(-c3ccccc3Cl)nc2C#N)cc1,29.4% (inactive)
